From PubChem BioAssay

tested on: Chordin-like protein 2 (CHRDL2); experiment: CHRDL2 small-molecule binders, primary screen, biochemical, small-molecule microarray, 635 nm fluorescence (AID 1126); details: small-molecule microarray binding, fluorescence 635 nm; higher = more signal;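 also: printed compound slides probed with Chrdl2 protein at 4 µg/mL for 1 h at 4 C; score merges 667 nm emission intensity with signal to noise over three replicate slides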

SMILES | composite z-score
COC(=O)c1c(CC[C@@H](CO)NC(=O)N[C@@H](Cc2ccccc2)Cn2cc(-c3ccccn3)nn2)oc(C(=O)N2CCOCC2)c1C(=O)OC | -0.488
C=CCN1C(=O)[C@]2(O[C@H](CCO)[C@@H]([Si](C)(C)c3ccc(OC)cc3)[C@@H]2C)c2cc(N(C=O)c3ccccc3)ccc21 | -0.0095
[N-]=[N+]=Nc1ccccc1[C@H]1OC(c2ccc(OCCCO)cc2)=N[C@@]1(CCS(=O)(=O)c1ccccc1)C(=O)NCc1ccccc1 | -0.164
O=C1OCCC=C[C@H]2OC34C=CCN(CCN5CCOCC5)C(=O)[C@H]3N(CCCCCO)C(=O)[C@@H]4C12 (stereo partly drawn) | 0.355
O=C1O[C@@H](c2ccccc2)[C@@H](c2ccccc2)N2[C@@H](c3ccc(OCCO)cc3)[C@]3(C(=O)Nc4ccc(C#CCCO)cc43)[C@@H](C(=O)NC[C@H](O)c3ccccc3)[C@H]12 | 0.891
CN1C(=O)C2C=CC(C(O)c3ccccc3)N(N3CCCCC3)C2C1=O (stereo not drawn) | -0.409
O=C1NC(=O)C2C1C=CC(C(O)c1ccc(I)cc1)N2Nc1ccc(Cl)cc1Cl (stereo not drawn) | -0.776

molecular target: Concanavalin-A (Canavalia ensiformis) (UniProt P02866); experiment: ConA small-molecule binders, primary screen, artefact control for SMM control protein annotation, biochemical, small-molecule microarray, Alexa647 label, 635 nm (AID 1127); details: ConA-A647 binding fluorescence, higher = more signal;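 also: z combines 667 nm emission intensity with signal-to-noise across three replicate slides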
Sequence (P02866 whole entry, looked up): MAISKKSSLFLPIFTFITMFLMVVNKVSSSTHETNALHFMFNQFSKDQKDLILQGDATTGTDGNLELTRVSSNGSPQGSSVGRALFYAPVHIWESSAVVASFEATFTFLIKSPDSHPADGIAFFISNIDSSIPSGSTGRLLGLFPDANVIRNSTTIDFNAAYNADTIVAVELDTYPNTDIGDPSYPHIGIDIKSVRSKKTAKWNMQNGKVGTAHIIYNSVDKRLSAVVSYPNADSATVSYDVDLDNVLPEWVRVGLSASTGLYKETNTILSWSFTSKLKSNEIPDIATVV

SMILES | composite z-score
CN1C(=O)C2C=CC(C(O)c3ccc(F)cc3)N(N(c3ccccc3)c3ccccc3)C2C1=O (stereo not drawn) | 0.324
Cc1ccc(S[C@]2(C(=O)O)CC(=O)N(Cc3ccccc3C(F)(F)F)[C@@H]2c2ccc(CO)cc2I)cc1 | -0.0929
C[N+](C)(C)CCCC[C@@H]1NC(=O)[C@@H]2C[C@H](C(=O)NCCCCCN)[C@H](c3ccc(O)cc3)N2C1=O | 1.15
COCCOC(=O)N1C(=O)[C@@]2(c3cc(C#CCCO)ccc31)[C@H](c1ccc(O)cc1)N1[C@H](c3ccccc3)[C@H](c3ccccc3)OC(=O)[C@H]1[C@@H]2C(=O)N1CCN(c2ncccn2)CC1 | 1.16
O=C(CS)NCCCCCNC(=O)[C@@H]1C[C@@H]2C(=O)NCC(=O)N2[C@@H]1c1ccc(O)cc1 | 0.53
O=C1C2C=CC(C(O)C=Cc3ccc([N+](=O)[O-])cc3)N(n3cnnc3)C2C(=O)N1Cc1ccccc1 (stereo not drawn) | 0.876
C=C(/C(=C/C[C@H](OC(=O)c1ccncc1)c1ccc(OCCO)cc1)c1cc(C(=O)OC)ccc1OC)C(C)C | 0.985
CN(C)CCCC[C@@H]1NC(=O)[C@H]2C[C@@H](C(=O)NCCCCCN)[C@@H](c3cccc(OCCO)c3)N2C1=O | 1.12
CCCNC(=O)[C@@H]1c2ccccc2C(=O)N(Cc2ccccc2OC)[C@H]1c1ccc(CO)cc1 | 0.748
Cc1ccc(S[C@]2(C(=O)O)CC(=O)N(C(C)C)[C@@H]2c2ccc(CO)cc2)cc1 | 0.394
COCCCNC(=O)[C@@]1(CCS(=O)(=O)c2ccccc2)N=C(c2ccc(OCCCO)cc2)O[C@H]1c1ccccc1N=[N+]=[N-] | 1.07
C=CC[C@@]1(C(=O)N2CCCCC2)N=C(c2ccc(OCCCO)cc2)O[C@@H]1c1ccccc1CN=[N+]=[N-] | 1.04
C#CCN1[C@@H](Cc2ccc(O)cc2)C(=O)O[C@H](Cc2ccccc2)[C@@H]1/C=C/C1CC1 | -0.457
OCC1C=C(/C=C/c2ccccc2)CN1Cc1ccccc1Br (stereo not drawn) | 0.94
COc1ccc(C(=O)Nc2ccc(CN3C(=O)[C@]4(O[C@H](CC(=O)N5CCC[C@H]5CO)[C@@H]([Si](C)(C)c5ccc(OC)cc5)[C@@H]4C)c4ccccc43)cc2)cc1 | 0.884
CO[C@H]1O[C@H](CO)[C@@H](OC(=O)Nc2ccccc2-c2ccccc2)[C@H](OC(=O)Nc2ccccc2-c2ccccc2)[C@@H]1OC(=O)Nc1ccccc1-c1ccccc1 | 1.17
O=C1C[C@@](C(=O)NCc2ccccc2)(c2ccc([N+](=O)[O-])cc2)[C@@H](c2ccc(CO)cc2)N1CC12CC3CC(CC(C3)C1)C2 | 0.89
C=C(CCCC)/C(=C/C[C@H](OC(C)=O)c1ccc(OCCO)cc1)c1cnc2ccccc2c1 | 0.817
COC(=O)[C@]1(Cc2ccccc2)N=C(c2ccc(OCCCO)cc2)O[C@@H]1c1ccccc1N=[N+]=[N-] | 0.666
COC(=O)C(CC#Cc1ccc2c(c1)[C@]1(C(=O)N2)[C@H](c2ccc(O)cc2)N2[C@H](c3ccccc3)[C@H](c3ccccc3)OC(=O)[C@H]2[C@@H]1C(=O)N1CCN(c2ncccn2)CC1)C(=O)OC | 1.11
CO[C@H]1O[C@H](CO)[C@@H](OC(=O)Nc2ccc(Br)cc2)[C@@H]2OC(=O)[C@H](Cc3cccc(Br)c3)C/C=C/C[C@@H](Cc3cccc(Br)c3)C(=O)O[C@@H]12 | 0.365
